The record followed here is PubChem BioAssay AID504832 (National Center for Advancing Translational Sciences (NCATS), 2011).

Each structure is given as a SMILES string. Out of some 310,000 compounds screened, about 18,000 (5.8%) were called active. Where a call stands in place of a potency, no number is given. About 22% were inconclusive and are not listed. The sample as a whole holds a higher share of actives than the screen did. Values without a mark were called inactive. The call rests on the fitted dose curve; in most records, active means well fitted inhibition curve with a large enough effect; inconclusive means small, poorly fitted or top-dose-only effect, or another doubt; inactive means no such curve, though single readings can be large or run the other way.
Potency means the concentration at half of the fitted maximal effect.

The test is described as follows: Primary qHTS for delayed death inhibitors of the malarial parasite plastid, 48 hour incubation. The settings on record: P. falciparum luciferase growth in erythrocytes; series mostly up to 28.7 µM. In outline:
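Compounds are pin-transferred into medium, infected erythrocytes (2% hematocrit, 0.1% parasitemia final) are added, and plates sit one parasite generation at 37 C in 5% CO2. Detection reagent is then added and luminescence measured.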
(In general: Quantitative high-throughput screening tests each substance at several concentrations.)
As to `COc1cccc(CNS(=O)(=O)c2ccc3c(c2)CC(C)N3C(=O)C2CCC2)c1` (stereo unspecified), the Potency result is “inactive”.

In the case of `COc1cccc(NC(=O)N2CCCC2C(=O)NC2CCCCC2)c1` (stereo unspecified), the Potency entry was “inactive”. On to `O=C1C(=O)N(CCCN2CCOCC2)C(c2ccc([N+](=O)[O-])cc2)/C1=C(\O)c1ccc2c(c1)OCCO2` (stereo unspecified), for which the Potency entry is “inactive”. The same measure, in the same setting: under `CCN(CC)CCOC(=O)c1ccc(NC(=O)CNC(=O)c2ccccc2)cc1` stands “inactive”; under `COc1ccc(Cn2c(=O)sc3ccccc32)cc1OC`, “inactive”; under `CC(C)COC(=O)n1c(=O)oc2ccc(S(=O)(=O)N3CCCCC3)cc21`, 10.4 µM (active). Same read-out and setting: the result for `Cc1cc(C)cc(N(CCC#N)C(=O)CN2C(=O)NC3(CCCC3)C2=O)c1` reads “inactive”; that for `COc1ccc(N(Cc2cc3cc(OC)ccc3[nH]c2=O)S(C)(=O)=O)cc1`, “inactive”; that for `COc1ccc(/C=N/NC(=O)c2ccc3c(c2)OCCO3)c(OC)c1`, “inactive”. With `CCCCN(CC(=O)Nc1cccc(S(=O)(=O)N2CCCC2)c1)Cc1nc2ccccc2c(=O)[nH]1`, the Potency was 3.7 µM (active). On the same count and under the same terms, the result for `Cn1c(O)c(C=Nc2ccc3c(c2)CCC3)c(=O)n(C)c1=O` reads “inactive”. The same measure, in the same setting: under `Cc1ccc(C2Nc3cccc4cccc(c34)N2)cc1` stands “inactive”.

For the compound `Cc1ccnc(N2CCCC(C(=O)Nc3cc(F)ccc3C)C2)n1` (stereo unspecified), the Potency result is “inactive”. Same read-out and setting: under `C=C1c2c(Cl)ccc(O)c2C(O)=C2C(=O)[C@]3(O)C(O)=C(C(N)=O)C(=O)[C@@H](N(C)C)[C@@H]3[C@@H](O)C12` (stereo partly specified) stands 2.33 µM (active); under `O=C(c1cccs1)N(Cc1cc2ccccc2[nH]c1=O)CC1CCCO1` (stereo unspecified), “inactive”; under `COc1ccccc1CNS(=O)(=O)c1ccc2c(c1)NC(=O)CS2`, “inactive”. Still for that read-out and setting: the result for `COc1ccc(CNC(=O)C2CCN(C(=O)c3ccco3)CC2)cc1` reads “inactive”; that for `CCCC(=O)N1CCN(c2nnc(-c3ccc(C)cc3)c3ccccc23)CC1`, 4.15 µM (active); that for `Cc1ccc(S(=O)(=O)N2CCN=C2SCc2c(F)cccc2Cl)cc1`, “inactive”. With `Cc1cc(=O)oc2cc(NC(=O)C(C)Oc3ccccc3)ccc12` (stereo unspecified), the Potency entry is “inactive”. Regarding `CCCCCCCCCc1ccc(OCCOCCOCCOCCOCCOCCOCCOCCOCCO)cc1`, the Potency is 8.49 µM (active). On to `CSCCC(NC(=O)c1ccco1)C(=O)Nc1cc(C)ccn1` (stereo unspecified), for which the Potency result was “inactive”. Same read-out and setting: under `CCC(=O)N(Cc1cc2cc(OC)ccc2[nH]c1=O)c1ccccc1C` stands “inactive”; under `CC1=CC(=Cc2sc3ccccc3[n+]2C)C=C(C)O1`, 0.928 µM (active). For the compound `O=C(CCNC(=O)c1ccccc1Cl)NCc1ccco1`, the Potency result was “inactive”. As for `COc1ccc(/C=C(\C#N)C(=O)OCC(=O)N(C)C2CCS(=O)(=O)C2)cc1` (stereo unspecified), the Potency result is “inactive”. On to `O/N=C(\C[n+]1ccccc1)c1ccc(Br)cc1`, for which the activity change, negative = inhibition is -29.6% [at 0.00184 µM]. As for `O=C1C=C(c2ccnc3cc(Cl)ccc23)C[C@@H](c2ccc3c(c2)OCO3)C1`, the Potency was 7.38 µM (active). Still for that read-out and setting: under `Cc1ccnc(NS(=O)(=O)c2ccc(NC(=O)c3oc4ccccc4c3C)cc2)n1` stands “inactive”; under `COc1cc(/C=C2\C(=N)N3N=C(CC(=O)N4CCOCC4)SC3=NC2=O)cc(OC)c1OC`, “inactive”; under `CC(C)CC(O)C1CCN(C(=O)CCc2nnc(-c3ccc4c(c3)OCO4)o2)CC1` (stereo unspecified), “inactive”. Consider `CCC(=O)N1c2ccc(S(=O)(=O)NCc3ccco3)cc2CC1C` (stereo unspecified), for which the Potency entry was “inactive”.

Take `COc1ccc2[nH]c(=O)c(C3c4cc(OC)c(OC)cc4CCN3C(=O)c3ccco3)cc2c1` (stereo unspecified): the Potency is 13.1 µM (active). In the case of `COc1cc([N+](=O)[O-])ccc1NC(=O)CN1CCCC1`, the Potency result was “inactive”. Consider `CCc1ccc(OCC2c3cc(OC)c(OC)cc3CCN2C(C)=O)cc1` (stereo unspecified), for which the Potency result was “inactive”. As for `COc1ccc(C(=O)N2CCCCC2C(=O)Nc2ccc(-n3nc(C)cc3C)cc2)o1` (stereo unspecified), the Potency entry is “inactive”. On to `Cc1c(OC(C)C(=O)NCC2CCC(C(=O)O)CC2)ccc2c1oc(=O)c1ccccc12` (stereo unspecified), for which the Potency entry is “inactive”. As to `O=C(N/N=C/c1cccnc1)c1ccc(NC(=O)c2ccc(F)cc2)cc1`, the Potency entry is “inactive”.

As for `CN(C(=O)CN1C(=O)/C(=C/c2ccc(Cl)cc2)SC1=S)C1CCS(=O)(=O)C1` (stereo unspecified), the Potency result was “inactive”.

For `CCOc1ccccc1OCC(=O)Nc1ccccc1C(=O)NC1CC1`, the Potency entry was “inactive”. In the case of `CCn1nc(C)c(NC(=O)/C=C/c2ccc(OC)c(COc3ccc(Br)cc3)c2)c1C`, the Potency is 8.28 µM (active). `CCc1cc(C(=O)c2ccc(OC)cc2)c(NC(=O)CN2CCN(C)CC2)s1`: the Potency was 5.22 µM (active). Still for that read-out and setting: under `Cc1ccc(S(=O)(=O)NCCCn2ccnc2)cc1C(=O)NC(C)C` stands “inactive”. On the same count and under the same terms, under `Cc1ccc2oc(C(=O)N3CCN(C)C[C@@H]3C(C)C)c(C)c2c1` stands “inactive”; under `CSc1ccc(NC(=O)/C=C/C(=O)O)cc1`, “inactive”; under `CN(C)CCCO/N=C(\c1ccccc1)c1ccncc1`, “inactive”. As to `Cc1cccc(N2CCN(C(=O)c3ccccc3NC(=O)C3CCCCC3C(=O)O)CC2)c1` (stereo unspecified), the Potency entry was “inactive”. For `Cc1cc(C(=O)N/N=C/c2ccccn2)c2ccccc2n1`, the Potency entry was “inactive”. Take `O=C(Nc1cc(-c2nc3ncccc3o2)ccc1Cl)c1ccco1`: the Potency result was “inactive”. Still for that read-out and setting: under `CCOC(=O)C1=C(C)NC(C)=C(C(=O)OCC)C1c1ccccn1` stands “inactive”. On the same count and under the same terms, the result for `CC1CN(C(=S)Nc2ccc(S(N)(=O)=O)cc2)CC(C)O1` (stereo unspecified) reads “inactive”; that for `CCOC(=O)N1CCN(C(=O)C(=O)Nc2sc3c(c2C#N)CC(C)(C)OC3)CC1`, “inactive”; that for `CC[C@]1(O)C[C@@H]2CN(CCc3c([nH]c4ccccc34)[C@@](C(=O)OC)(c3cc4c(cc3OC)N(C)[C@H]3[C@@](O)(C(=O)OC)[C@H](OC(C)=O)[C@]5(CC)C=CCN6CC[C@]43[C@@H]65)C2)C1`, 0.208 µM (active). On to `O=C(NCCc1ccc(Cl)cc1)c1cccc(N2CCCC2=O)c1`, for which the Potency result is “inactive”.

`COc1ccccc1CNC(=O)COC(=O)CNS(=O)(=O)c1ccc(NC(C)=O)cc1`: the Potency entry was “inactive”. As to `C/C(N)=C(/C#N)C(=O)COC(=O)C1=NN(c2ccccc2)C(=O)CC1`, the Potency result is “inactive”. With `CCN(CC(=O)Nc1ccccc1C(F)(F)F)C(=O)CSCc1c(C)noc1C`, the Potency entry is “inactive”. As to `O=C(CN1C(=O)CC(c2ccccc2)S(=O)(=O)c2ccccc21)NC1CCCC1` (stereo unspecified), the Potency entry is “inactive”. Still for that read-out and setting: under `Cc1cccc(NC(=O)C2CCCN(C(=O)NCc3ccccc3)C2)c1C` (stereo unspecified) stands “inactive”; under `CN(CC(=O)NCc1ccc2c(c1)OCO2)CC(=O)Nc1ccc(F)c(F)c1F`, “inactive”. Take `COCCOC(=O)C1=C(C)N=c2s/c(=C\c3cccs3)c(=O)n2C1c1cccs1` (stereo unspecified): the Potency is 4.15 µM (active). For the compound `CN1CCN(c2ccc(NC(=O)c3ccccc3)cc2)CC1`, the activity change, negative = inhibition is -20.4% [at 0.00184 µM]. Consider `COc1cc(OC)cc(C(=O)NCCSCc2ccc(Cl)cc2)c1`, for which the Potency entry was “inactive”. With `COc1cc(OC)nc(NC(=O)CCl)n1`, the Potency result is “inactive”. In the case of `NC(N)=N/N=C/c1ccc(OCc2ccc(Cl)cc2Cl)cc1`, the Potency was 9.28 µM (active). For the compound `O=C(Nc1ccncc1)c1c(F)cccc1F`, the Potency result is “inactive”. `COc1cccc(CN(C)CC2CCCN(CCc3ccc(Cl)cc3)C2)c1OC` (stereo unspecified): the Potency is 5.86 µM (active). Take `COc1cc(C(=O)Nn2c(CC(C)C)nc3ccccc3c2=O)cc(OC)c1OC`: the Potency result was “inactive”. In the case of `Cc1ccc2nc(C)c3c(c2c1)N(c1ccccc1)CC3`, the Potency is 5.86 µM (active). On to `Nc1c(C(=O)Nc2ccc3c(c2)OCCO3)nnn1Cc1ccccc1`, for which the Potency result is “inactive”. The same measure, in the same setting: the result for `O=C(NNC(=O)C1CCCC1)c1ccc(F)cc1` reads “inactive”; that for `Cc1cc(NC(=O)c2cc(-c3cccs3)on2)nn1Cc1ccc(Cl)cc1`, 10.4 µM (active); that for `Cc1cccc(NC(=O)CSc2nnc(-c3ccco3)o2)c1`, “inactive”. On to `COCCN1C(=O)N(c2ccc(Cl)cc2)C(=O)C1CC(=O)Nc1cc(OC)cc(OC)c1` (stereo unspecified), for which the Potency result was “inactive”.

Regarding `Cc1cccc(C)c1NC(=O)CNC(=O)c1ccc2c(c1)OCCO2`, the Potency entry was “inactive”. Turning to `COc1ccc(CNC(=O)c2ccc(Br)s2)cc1OC`, the Potency entry was “inactive”.

Consider `Cc1cc2c(cc1C)N(Cc1ccccc1)C1=NCCCN12`, for which the Potency was 11.7 µM (active). Regarding `Cc1ccc(CNC(=O)CCS(=O)(=O)c2ccc3c(c2)CC(C)N3C(=O)C2CC2)o1` (stereo unspecified), the Potency is 10.4 µM (active). Same read-out and setting: under `O=C(Nc1ccccc1N1CCOCC1)c1ccc(OCc2cscn2)cc1` stands “inactive”; under `COc1ccc(N2CCN(S(=O)(=O)c3cc(Br)cnc3N)CC2)cc1`, “inactive”. For `O=C(c1cccnc1)N1CCN(S(=O)(=O)c2cccs2)CC1`, the Potency entry was “inactive”. Still for that read-out and setting: under `O=C(N/N=C/c1sc(N2CCCCC2)nc1-c1cccs1)c1cccnc1` stands 3.29 µM (active); under `CN(CC(=O)Nc1c(Cl)cccc1Cl)C(=O)CNC(=O)C1CCCCC1`, “inactive”. Same read-out and setting: the result for `Cc1cc(/C=N/NC(=O)c2cccnc2)c(C)n1CC(C)C` reads “inactive”; that for `Brc1ccccc1CN1CCC(Cc2ccccc2)CC1`, “inactive”; that for `CCOC(=O)N1CCN(C(=O)c2cn(C)c3ccc(S(=O)(=O)N4CCCC4)cc3c2=O)CC1`, “inactive”.

On to `N#CC1(NC(=O)COC(=O)CSc2ccc(F)cc2)CCCCC1`, for which the Potency result was “inactive”. On to `CC(C)=CCc1c(O)c(CC=C(C)C)c2occ(-c3ccc(O)cc3)c(=O)c2c1O`, for which the Potency was 2.94 µM (active). For `Cc1cccc(C)c1Nc1c(-c2ccccc2O)nc2ncccn12`, the Potency is 2.94 µM (active). The same measure, in the same setting: the result for `CCN1C(=O)C(=O)N(CC(=O)Nc2cc(C)ccc2C)C1=O` reads “inactive”. On the same count and under the same terms, the result for `Cc1ccc(OCC(=O)Nc2ccc3oc(=O)ccc3c2)cc1C` reads “inactive”; that for `CCOC(=O)c1nnn(-c2nonc2OC)c1-c1ccccc1`, “inactive”. For the compound `O=C(NCCS(=O)(=O)c1ccc(Br)cc1)c1ccccc1Cl`, the Potency entry was “inactive”.

With `O=C(C1CC(=O)N(c2ccc(Br)cc2)C1)N1CCCC1` (stereo unspecified), the Potency entry is “inactive”. In the case of `CC(C)C(=O)NC(=S)Nc1ccccc1F`, the Potency entry was “inactive”.

Consider `COc1cc(S(=O)(=O)N2CCN=C2c2ccccc2)ccc1Cl`, for which the Potency result was “inactive”.

Turning to `COc1ccc(/C=C/C(=O)NC(=S)N2CCCC(C(N)=O)C2)cc1` (stereo unspecified), the Potency entry is “inactive”.

As for `CN1CCN(C(=O)CCc2ncc(C(F)(F)F)cc2Cl)CC1`, the Potency entry was “inactive”. On the same count and under the same terms, under `CCCOc1ccc(Cc2c(O)nc(N)[nH]c2=O)cc1C` stands “inactive”; under `CC(=O)N(C)c1ccc(NC(=O)Nc2cccc3ccccc23)cc1`, “inactive”. Still for that read-out and setting: under `CCOc1ccc2[nH]c(=O)c(CN(Cc3nnnn3CCc3ccccc3)CC3CCCO3)cc2c1` (stereo unspecified) stands 13.1 µM (active). With `Cc1sc2ncnc(N3CCC(C(=O)Nc4nc5ccc(Cl)cc5s4)CC3)c2c1C`, the Potency result is “inactive”. The same measure, in the same setting: the result for `COc1cccc(S(=O)(=O)NCc2ccc(C(=O)NCc3ccccn3)cc2)c1` reads “inactive”.

As to `O=C(COC(=O)Cc1ccccc1F)NCCc1ccccc1`, the Potency result is “inactive”. The same measure, in the same setting: the result for `COc1ccc(C2/C(=C(/O)c3ccc4c(c3)CC(C)O4)C(=O)C(=O)N2Cc2ccncc2)cc1` (stereo unspecified) reads “inactive”. The same measure, in the same setting: the result for `CCN1C(=NCCc2cccnc2)N[C@@H](c2ccccc2)[C@H](C(=O)OC)[C@H]1C` reads “inactive”.
